Potency data for 22 compounds are collected here from PubChem BioAssay (NCATS).

Structures are written as SMILES. Inconclusive results are not listed. Active and inactive are the calls of the source. The call rests on the fitted dose curve; in most records, active means well fitted cell-killing curve with a large enough effect; inconclusive means small, poorly fitted or top-dose-only effect, or effect the other way; inactive means no such curve, though single readings can be large or run the other way.

A short description of assay [1]: Quantitative High-Throughput drug screen in 47 multiple myeloma cell lines against the NCATS MIPE library collection: OCIMY1_PLB cell viability assay (AID 1918979). Further: nearly all actives have a fitted effect of over 35% in size. In short, it runs like this:
(§1)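 500 cells/well per myeloma line exposed to pinned MIPE 4.0 compounds for 48 h at 37 °C, 5% CO2. Viability read as ATP by CellTiter-Glo luminescence, normalised to DMSO-only (100%) and media-only (0%) wells.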

A short description of assay [2]: Quantitative High-Throughput drug screen in 47 multiple myeloma cell lines against the NCATS MIPE library collection: LP1_DSMZ cell viability assay (AID 1918982). Further: nearly all actives have a fitted effect of over 35% in size. Further: potency means the concentration at half of the fitted maximal effect. The essentials: as §1
The nature of assay [3]: Quantitative High-Throughput drug screen in 47 multiple myeloma cell lines against the NCATS MIPE library collection: L363_DSMZ cell viability assay (AID 1918984). Further: nearly all actives have a fitted effect of over 40% in size. Further: potency means the concentration at half of the fitted maximal effect. In short, it runs like this: as §1
Assay [4] in a line: Quantitative High-Throughput drug screen in 47 multiple myeloma cell lines against the NCATS MIPE library collection: KMS34_JCRB cell viability assay (AID 1918985). Further: nearly all actives have a fitted effect of over 40% in size. Further: potency means the concentration at half of the fitted maximal effect. In short, it runs like this:
as §1

Assay [5] in a line: Quantitative High-Throughput drug screen in 47 multiple myeloma cell lines against the NCATS MIPE library collection: KMS28PE_JCRB cell viability assay (AID 1918983). Further: nearly all actives have a fitted effect of over 35% in size. Further: potency means the concentration at half of the fitted maximal effect. The essentials:
as §1

Assay [6] in a line: Quantitative High-Throughput drug screen in 47 multiple myeloma cell lines against the NCATS MIPE library collection: OPM1_PLB cell viability assay (AID 1918989). Further: nearly all actives have a fitted effect of over 40% in size. Further: potency means the concentration at half of the fitted maximal effect. In short, it runs like this:
as §1

Assay [7] is described as follows: Quantitative High-Throughput drug screen in 47 multiple myeloma cell lines against the NCATS MIPE library collection: OCIMY7_PLB cell viability assay (AID 1918987). Further: nearly all actives have a fitted effect of over 65% in size. Further: potency means the concentration at half of the fitted maximal effect. Conditions: OCI-MY7 myeloma viability, CellTiter-Glo ATP, 48 h; viability (% of DMSO): at 45.8 µM (top of the series). The essentials: as §1
Assay [8] can be described thus: Quantitative High-Throughput drug screen in 47 multiple myeloma cell lines against the NCATS MIPE library collection: MM1R_ATCC cell viability assay (AID 1918981). Further: nearly all actives have a fitted effect of over 35% in size. Further: potency means the concentration at half of the fitted maximal effect. In short, it runs like this: as §1
A short description of assay [9]: Quantitative High-Throughput drug screen in 47 multiple myeloma cell lines against the NCATS MIPE library collection: OCIMY5_PLB cell viability assay (AID 1918988). Further: nearly all actives have a fitted effect of over 65% in size. Further: potency means the concentration at half of the fitted maximal effect. The essentials:
as §1

The nature of assay [10]: Quantitative High-Throughput drug screen in 47 multiple myeloma cell lines against the NCATS MIPE library collection: MM1S_ATCC cell viability assay (AID 1918980). Further: nearly all actives have a fitted effect of over 45% in size. Further: potency means the concentration at half of the fitted maximal effect. The essentials: as §1

With `Cc1ccc(C(C)(O)c2nc3ccccc3s2)c(C)c1` (stereo not drawn), the Potency result in assay [1], in assay [2], in assay [3] and in assay [4] was “inactive” each time.
In the case of `CCC(=O)O[C@]1(C(=O)CO)CC[C@H]2[C@@H]3CCC4=CC(=O)CC[C@]4(C)[C@@H]3CC[C@@]21C`, the Potency entry in assay [1], in assay [5] and in assay [6] was “inactive” in each case. Further, the results for the Potency in assay [2] and in assay [4] were 5.26 µM (active) and 0.0017 µM (active), respectively.
On to `Cn1cc(C=C2C(=O)Nc3cccnc32)c2ccccc21`, for which the Potency result in [1], in assay [2] and in assay [5] was “inactive” throughout. In addition, the Potency in assay [6] is 18.7 µM (active).
As to `CC(C)(C)NC(=O)Nc1cccc(Nc2ncc(F)c(NC(C)(C)CO)n2)c1`, the Potency result in [1] and in [5] was “inactive” each time. The Potency in [7] was 2.35 µM (active); in [6] it was 13.2 µM (active).
On to `Cc1ccn(-c2ccc(-c3ncco3)cc2)c(=O)c1-c1ccc2nc(N)ncc2c1`, for which the Potency result in [1], in [2] and in assay [5] was “inactive” in each case. The Potency is 0.935 µM (active) in [7] and 3.72 µM (active) in [6].
`O=C(CCc1ccc(O)cc1)c1c(O)cc(O)cc1O[C@@H]1O[C@H](CO)[C@H](O)[C@H](O)[C@H]1O`: the Potency result in [1], in assay [8], in assay [3] and in assay [9] was “inactive” in each case.
As for `CC=CCC(C)C(O)C1C(=O)NC(CC)C(=O)N(C)CC(=O)N(C)C(CC(C)C)C(=O)NC(C(C)C)C(=O)N(C)C(CC(C)C)C(=O)NC(C)C(=O)NC(C)C(=O)N(C)C(CC(C)C)C(=O)N(C)C(CC(C)C)C(=O)N(C)C(C(C)C)C(=O)N1C` (stereo not drawn), in assay [10], the Potency entry was “inactive”.
As for `O=C(O)c1ccc(-c2c[nH]c3ncc(-c4ccccc4)cc23)cc1C1CCCC1`, the Potency entry in [1] and in assay [2] was “inactive” each time. In addition, the Potency in assay [4] was 14.8 µM (active); in assay [7] it was 8.33 µM (active).
Consider `CC1(C)CCC2=C(O1)c1ccccc1C(=O)C2=O`, for which the Potency in [10] was 26.4 µM (active); in assay [8], 23.5 µM (active); in assay [2], 20.9 µM (active); in assay [4] it was 13.2 µM (active); in [7], 3.32 µM (active); in [6], 20.9 µM (active).
As to `COc1cc(O)c2c(c1)C(=O)c1cc(C)cc(O)c1C2=O`, the Potency entry in assay [1], in assay [2] and in [3] was “inactive” throughout.
In the case of `Cc1ccc(F)c(NC(=O)Nc2ccc(-c3cccc4[nH]nc(N)c34)cc2)c1`, the Potency in assay [8] was 23.5 µM (active); in assay [2], 16.6 µM (active); in [5], 26.4 µM (active); in assay [3] it was 4.18 µM (active); in assay [4], 26.4 µM (active); in assay [7] it was 4.69 µM (active). In addition, the figures for the Potency in assay [9] and in assay [6] were 20.9 µM (active) and 10.5 µM (active), respectively.
For `O=C(O)c1ccccc1C(=O)Nc1ccc(-c2ccccc2)cc1`, the Potency entry in [8], in assay [2], in assay [5], in assay [3], in [4] and in assay [7] was “inactive” throughout. Also, the Potency result in [9] is “inactive”.
As to `O=C(O)c1ccc(-c2cc3cccnc3c(-c3ccc4nonc4c3)n2)cc1`, the figures for the Potency in assay [10], in assay [4] and in assay [6] were 23.5 µM (active), 14.8 µM (active) and 20.9 µM (active), respectively.
As for `CC(C)n1nc(-c2ccc3oc(N)nc3c2)c2c(N)ncnc21`, the Potency in [10] is 0.0105 µM (active); in assay [5], 0.0023 µM (active); in [7], 2.64 µM (active); in assay [9], 4.69 µM (active); in assay [6], 0.001 µM (active).
As to `Nc1ncnc2c1nc(Cl)n2[C@@H]1O[C@H](CO)[C@@H](O)[C@@H]1O`, the Potency is 4.18 µM (active) in assay [10]; 0.935 µM (active) in [8]; 18.7 µM (active) in assay [5]; 20.9 µM (active) in [3]; 11.8 µM (active) in [4]; 10.5 µM (active) in [7]. Also, in [9], the Potency is 0.418 µM (active).
Take `O=c1cc(-c2ccc(O)cc2)oc2cc(O)cc(O)c12`: the Potency in assay [10] was 8.33 µM (active); in assay [5] it was 18.7 µM (active); in assay [4] it was 13.2 µM (active); in assay [6], 18.7 µM (active).
Consider `O=C1NC(=O)C(=Cc2ccc3nccnc3c2)S1`, for which the Potency in assay [10] was 6.45 µM (active); in assay [8], 8.12 µM (active); in assay [5] it was 10.2 µM (active); in assay [3], 0.115 µM (active); in assay [7], 2.29 µM (active); in assay [6], 6.45 µM (active).
Turning to `COc1ccc(C2CC(c3ccccc3)=NN2c2ccc(S(N)(=O)=O)cc2)cc1` (stereo not drawn), the Potency was 23.5 µM (active) in assay [10], 16.6 µM (active) in [8], 16.6 µM (active) in [3] and 20.9 µM (active) in assay [6]. For the same compound, in [5], the Potency result was “inactive”.
As to `CCOC(=O)C1=C(N)Oc2ccc(Br)cc2C1C(C#N)C(=O)OCC` (stereo not drawn), the Potency is 16.6 µM (active) in assay [10]; 23.5 µM (active) in assay [8]; 26.4 µM (active) in assay [5]; 7.43 µM (active) in assay [7]; 9.35 µM (active) in assay [9]; 23.5 µM (active) in assay [6].
Take `C[C@H](NC(=O)C(=O)Nc1ccccc1C(C)(C)C)C(=O)N[C@@H](CC(=O)O)C(=O)COc1c(F)c(F)cc(F)c1F`: the Potency entry in assay [8] and in [6] was “inactive” throughout. Also, the Potency in [2] was 9.35 µM (active); in [3] it was 0.833 µM (active).
`O=C(N[C@@H](c1ccccc1)[C@@H]1CCCCN1)c1cccc(C(F)(F)F)c1Cl`: in assay [10], the Potency is 20.9 µM (active). Also, in assay [7], the Potency entry is “inactive”.
Take `O=C(NCc1ccncc1)C12C[C@H]3C[C@@H](C1)CC(c1ccc(Cl)cc1)(C3)C2`: the Potency was 13.2 µM (active) in assay [10]; 18.7 µM (active) in assay [8]; 23.5 µM (active) in assay [5]; 5.26 µM (active) in assay [3]; 18.7 µM (active) in assay [7]; 18.7 µM (active) in [6].
